The record followed here is PubChem BioAssay (NCATS).

Records with an inconclusive call do not appear. Some compounds were tested as several samples or in several runs, with calls that do not always agree. Activity calls are given as the source filed them. Unless noted, the call rests on the fitted dose curve.

The nature of test [1]: Cytotoxicity counterscreen for inhibitors of SARS-CoV-2 cell entry (AID 1645845). Further: nearly all actives have a fitted effect of over 50% in size. Summed up:
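Counterscreen run in the same HEK293-ACE2 line as the pseudotyped-particle entry assay, without particles. Viability after 48 h at 37 C was read as ATP luminescence, scaled between cell-containing and cell-free wells.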

Test [2] can be described thus: Primary qHTS to identify inhibitors of SARS-CoV-2 cell entry (AID 1645846). Further: nearly all actives have a fitted effect of over 45% in size. Further: potency means the concentration at half of the fitted maximal effect. The conditions noted are these: activity change, negative = inhibition: at 57.1 µM (top of the series) unless noted. Summed up:
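HEK293-ACE2 (Expi293F, stable hACE2), 1500 cells/well, o/n 37C; cpd 23 nL pin, 1 h; MLV-PP w/ SARS-CoV-2-S (Wuhan-Hu-1, Δ19 C-term); 48 h 37C; Bright-Glo luminescence; normalized vs S-PP and bald PP.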

The next test has as its target Papain (Carica papaya) (UniProt P00784). Briefly: Primary qHTS assay for inhibitors of the protease papain (AID 1645873; active means well fitted inhibition curve with a large enough effect;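 further: papain turnover of Z-FR-AMC read as the AMC fluorescence gain over 10 min; on the % scale 0 is the no-effect control and ±100 the full control effect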). A general note: qHTS replaces the single test concentration by a dilution series.

Sequence of Papain (Carica papaya) (P00784 whole entry, looked up): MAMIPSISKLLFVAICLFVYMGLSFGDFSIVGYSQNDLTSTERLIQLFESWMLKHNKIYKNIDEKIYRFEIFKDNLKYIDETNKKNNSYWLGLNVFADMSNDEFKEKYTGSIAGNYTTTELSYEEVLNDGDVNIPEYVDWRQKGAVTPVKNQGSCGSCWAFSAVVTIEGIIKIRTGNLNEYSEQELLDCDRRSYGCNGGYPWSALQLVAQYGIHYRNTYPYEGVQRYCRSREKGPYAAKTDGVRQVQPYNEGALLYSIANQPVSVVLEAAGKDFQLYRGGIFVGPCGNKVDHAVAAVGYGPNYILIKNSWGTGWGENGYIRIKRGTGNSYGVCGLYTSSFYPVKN

Turning to `COC(=O)c1ccc2c(C(=Nc3ccc(N(C)C(=O)CN4CCN(C)CC4)cc3)c3ccccc3)c(O)[nH]c2c1`, the Potency result in test [1] was “inactive”. For the same compound, in test [2], the Potency is 17.8 µM (active) and the activity change, negative = inhibition was -18.4%.
Take `CCOP(=O)(OCC)C(C)NC(=O)N(CCCl)N=O` (centres undefined): the Potency result in test [1] is “inactive”. Also, in test [2], the Potency entry is “inactive” and the activity change, negative = inhibition was -18.4%.
In the case of `NCCCC(N)(C(=O)O)C(F)F` (centres undefined), the Potency entry in test [1] and in test [2] was “inactive” each time.
`O=C1[C@H](Cc2ccc(O)cc2)N2C(=O)CCN(C(=O)NCc3ccccc3)[C@H]2CN1Cc1cccc2ccccc12`: the activity change, negative = inhibition in test [2] was -93.3%.
In the case of `CCN(c1ccccc1)c1cc(NC)[n+](C)c(C)n1`, the Potency entry in test [1] is “inactive”. Moreover, the activity change, negative = inhibition in test [2] turned out to be 3.72%.
Regarding `CC1=C(C/C=C(\C)CCC[C@H](C)CCC[C@H](C)CCCC(C)C)C(=O)c2ccccc2C1=O`, the Potency result in test [2] was “inactive”.
Consider `CCCN1CCO[C@@H]2c3cc(O)ccc3OC[C@H]21`, for which the Potency entry (in test [1]; in test [2]; with Papain (Carica papaya)) was “inactive” each time.
With `CC(C)CC(=O)Nc1n[nH]c2c1CN(C(=O)C1CCN(C)CC1)C2(C)C`, the Potency in test [2] is 5.62 µM (active).
Turning to `CN(C)CC/C=C1/c2ccccc2COc2ccc(CC(=O)O)cc21`, the Potency entry in test [1] is “inactive”. Also, in test [2], the Potency entry is “inactive” and the activity change, negative = inhibition was -14.5%.
